D2 PAM-1 = positive allosteric modulators of human D2 dopamine receptor; P14416; HEK293 T-REx D2, calcium flux, EC20 dopamine potentiation; potentiation, % at 10 µM; hit rate 0.34% among 340,000;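 active = potentiation over 3 SD above the plate norm, cut at about 30% in these data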; note: 0% is about no effect
Target sequence (P14416 whole entry, looked up): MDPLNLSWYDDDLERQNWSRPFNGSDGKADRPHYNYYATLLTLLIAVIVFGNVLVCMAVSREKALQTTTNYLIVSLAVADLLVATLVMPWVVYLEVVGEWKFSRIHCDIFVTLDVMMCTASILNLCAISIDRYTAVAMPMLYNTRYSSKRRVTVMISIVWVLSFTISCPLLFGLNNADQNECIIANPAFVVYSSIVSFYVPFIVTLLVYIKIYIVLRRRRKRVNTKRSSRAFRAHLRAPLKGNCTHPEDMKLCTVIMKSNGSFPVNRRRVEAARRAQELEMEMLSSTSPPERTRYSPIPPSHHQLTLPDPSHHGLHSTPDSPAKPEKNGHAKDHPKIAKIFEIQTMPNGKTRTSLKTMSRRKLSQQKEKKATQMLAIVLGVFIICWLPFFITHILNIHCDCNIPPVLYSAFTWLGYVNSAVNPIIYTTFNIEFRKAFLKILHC
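Calcium flux readout, no-wash dye, 1 read/s. Inducible HEK293 Trex D2 line, overnight 30 C. Compound alone 180 s (agonist flags), then EC20 dopamine, another 180 s to score potentiation.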
D2 ag-1 = human D2 receptor agonism in beta-arrestin assay. activation, % (test concentration not listed). DiscoveRx PathHunter D2 beta-arrestin, luminescence, 90 min; 100% = 57 uM dopamine signal. AID 624465. P14416. hit rate 0.084% among 360,000; in the data active = activation above about 40%
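Agonist mode: compounds alone added to overnight-plated D2 PathHunter cells for 90 min at 37 C, with 57 uM final dopamine (EC100) defining full response. Beta-arrestin recruitment detected by chemiluminescent reagent, read after 1 h at ambient temperature.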
D2 antagonist = D2 dopamine receptor (human) antagonism | P14416 | HEK293 TREx D2 cells, calcium flux, dopamine EC80 | inhibition, % at 10 µM | hit rate 2% among 340,000 | AID 485344; in the data active = inhibition above about 30%; inactive = below that, where a call was filed; note: 0% is about no effect
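HEK293 T-REx D2 cells, tet-induced, calcium dye no-wash. Cpd pintool add, 180 s kinetic, then EC80 DA, 180 s kinetic. Ca flux read.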
D2 ag-2 = activates the human D2 dopamine receptor. hit rate 0.53% among 340,000. activation, % at 2 µM. HEK293 T-REx D2 cells, calcium flux agonist mode. AID 485358. P14416;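 active = activation over 3 SD above normal in the single-dose calcium agonist read, cut at about 30% in these data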; note: 0% is about no effect
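Tetracycline-induced HEK293 Trex cells with D2 receptor force-coupled to calcium signaling, plated overnight at 30 C and loaded with no-wash calcium dye. Calcium flux read kinetically for 180 s after compound addition; responses flag agonists.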
D2 PAM-2 = human D2 receptor positive allosteric modulation | DiscoveRx D2 beta-arrestin cells, luminescence, 90 min; 100% = 57 uM dopamine signal | potentiation, % (no concentration beside the values) | P14416 | hit rate 0.23% among 360,000 | AID 624464; in the data active = potentiation above about 50%
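D2 cells co-treated with compound plus 50 nM dopamine (EC20) for 90 min at 37 deg C to detect potentiation. Beta-arrestin recruitment was read as enzyme-fragment luminescence after 1 h at ambient temperature. Full response was set by 57 uM dopamine.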
* marks the source's active call; other numbers are inactive results; ? = inconclusive; · = no result given; ! = not confirmed by another sample. Compounds with a hit are over-represented: about 2.4% of the library has one in this group of screens.

SMILES | D2 PAM-1 | D2 ag-1 | D2 antagonist | D2 ag-2 | D2 PAM-2
COc1ccc(N(C(=O)CNC(=O)c2cccs2)C(C(=O)NCC2CCCO2)c2ccccc2)cc1 (centres undefined) | -16.3 | 4.1 | 80.4* | -0.1 | -1.8
CC1CC(=O)Nc2ccccc2N1C(=O)COc1ccc2ccccc2c1 (centres undefined) | · | 2.2 | · | · | 1.5
Cc1ccnn1CC(=O)N/N=C/c1c[nH]c2ccccc12 | -0.8 | -2.1 | -17.7 | -0.2 | -2.2
O=C(NC1CCN(C(=O)NCc2ccccc2)CC1)c1cccc(F)c1 | · | -2.8 | 2.0 | 0.8 | -3.3
CC(=O)Nc1ccc(N2C(=O)c3cccc4c(O)ccc(c34)C2=O)cc1 | -7.8 | 12.4 | 26.7 | 63.5* | 17.9
Cc1ccc(/C=N/N2CCN(Cc3ccc(C)cc3)CC2)cc1 | -20.1 | 0.9 | 54.9* | -0.3 | -13.4
COc1ccccc1N1CCN(CCCCN2C(=O)C3CCCCN3C2=O)CC1 (centres undefined) | -18.2 | 1.4 | 94.3* | 0.3 | -28.1
COCCn1c(C)cc(C(=O)COC(=O)c2ccc[nH]c2=O)c1C | 3.7 | 0.2 | 62.3* | -0.3 | 3.7
O=C1CC(=C(c2ccccc2)c2ccccc2)C(=O)N1CCCN1CCN(c2cccc(Cl)c2)CC1 | -6.0 | 3.2 | 11.1 | -0.9 | -20.4
Cc1cc(Cl)ccc1NC(=O)CN1C(=O)CSc2ccc(S(=O)(=O)N(C)C)cc21 | -2.0 | · | · | -0.3 | ·
O=C(N/N=C/c1ccc(N2CCCC2)c([N+](=O)[O-])c1)c1cccnc1 | -17.5 | -0.8 | 40.6* | 1.3 | -4.0
CC1CCCN(CCOc2ccc(Br)cc2)C1 (centres undefined) | -28.9 | 0.0 | 62.9* | -0.2 | -18.8
Cc1c(C(=O)N(Cc2ccccc2F)C2CCS(=O)(=O)C2)oc2ccc(F)cc12 (centres undefined) | -0.6 | · | · | 9.9 | ·
COCCNC(=O)CSc1nc2cc3c(cc2c(=O)n1CCCC(=O)NCc1ccc2c(c1)OCO2)OCO3 | 8.8 | · | · | · | ·
CCOc1cc(-c2cc(-c3ccc(N)cc3)nc(N)c2C#N)ccc1O | 3.1 | 7.6 | 5.5 | -1.8 | -11.2
Clc1cccc2c1CCN(Cc1nc(-c3cnccn3)no1)C2 | -11.3 | -5.4 | 40.0* | 1.1 | -1.5
Cc1ccc(NC(=O)COC(=O)/C=C/c2cccc(Cl)c2)cc1S(=O)(=O)N1CCOCC1 | 9.1 | 2.0 | -12.6 | -0.5 | -2.6
CC(C)OC(=O)c1c(NC(=O)CCC(=O)O)sc2c1CCCCC2 | 7.0 | -1.5 | 2.9 | 0.6 | -10.1
COc1cc(CN2CCCCCC2)cc(OC)c1 | -8.5 | -1.7 | -6.9 | 0.3 | -12.8
N#CC1=C(N)Oc2cc(O)c(Cl)cc2C1c1ccccc1F (centres undefined) | -4.0 | 7.9 | -29.4 | 44.1* | 19.3
COc1ccc(CNC(=O)CCC2N=C3c4ccccc4N=C(SCc4ccc(F)cc4)N3C2=O)cc1 (centres undefined) | 7.3 | · | · | 0.4 | ·
Cc1onc(C(=O)N2CCN(c3ccccc3F)CC2)c1-c1ccccc1Cl | 34.1* | -0.3 | -6.6 | -1.4 | -33.5
CCOC(=O)c1c(C)[nH]c(C)c1S(=O)(=O)NCC1CCN(Cc2cccc(Cl)c2)CC1 | -32.0 | -3.3 | 78.0* | -0.7 | -21.8
CCOC(=O)c1ccc(NC(=O)CCn2c(=O)c3cccn3c3cccnc32)cc1 | 1.9 | · | · | 1.9 | ·
Cc1cc(C)n(CC2CC(=O)N(c3cc(Cl)cc(Cl)c3)C2=O)n1 (centres undefined) | -4.7 | -0.2 | 30.5* | 0.4 | 7.9
SMILES | D2 PAM-1 | D2 ag-1 | D2 antagonist | D2 ag-2 | D2 PAM-2
CC(C)Sc1n[nH]c2nc3c(c(=O)n12)C1(CCCC1)Cc1ccccc1-3 | -5.0 | · | 54.6* | -0.3 | ·
NC1=NC2(CCCC2)n2c(nc3ccccc32)N1 | 1.3 | -3.4 | 2.2 | -0.2 | -8.8
CN1c2ccccc2-c2nc(SCC(=O)Nc3ccccc3)ncc2S1(=O)=O | -6.2 | · | · | 0.4 | ·
Cc1cc(C(=O)CCC(=O)N(C)CC(=O)Nc2ccc(OC(F)(F)F)cc2)c(C)s1 | 5.9 | -4.3 | 0.4 | -0.7 | -9.0
O=C(CCCSc1nnc(Nc2ccccc2F)s1)N1CCOCC1 | -4.0 | 0.7 | 39.3* | 1.0 | -36.1
COc1cccc(C(=O)NNC(=O)c2ccccc2)c1 | 6.4 | 2.5 | 2.1 | 0.2 | -2.6
COc1cccc(-c2cc(C(F)(F)F)n3ncc(C(=O)N4CCc5ccccc5C4)c3n2)c1 | 5.0 | -5.8 | 50.0* | -1.7 | -2.9
Oc1ccc(N=Cc2ccc(-c3cccs3)s2)cc1 | 8.5 | 11.9 | -0.6 | 0.0 | 56.5*
Nc1ccc(/C=C/C(=O)c2cccs2)cc1 | -27.2 | 1.4 | 59.6* | 25.7 | -2.1
CC(C)(C)OC(=O)N1CCC(c2c(C(=O)N3CCN(c4ccccc4F)CC3)cnn2C(C)(C)C)CC1 | -5.4 | · | · | 0.2 | ·
O=C(NCCCN1CCCC1=O)c1cc(NS(=O)(=O)c2ccc(F)cc2)cc(NS(=O)(=O)c2ccc(F)cc2)c1 | -2.0 | -1.2 | -1.2 | 0.2 | -10.2
O=C(O)c1cc(-c2ccccc2)nc2ccccc12 | 0.2 | -7.3 | 40.3*! | -1.4 | -4.4
COc1ccc2c(c1OC)C(=O)N1c3ccccc3C(=O)N(c3ccc(F)cc3)C21 (centres undefined) | · | -2.2 | 40.6* | 0.1 | 0.4
CC(c1ccco1)N(C(=O)c1ccc(Cl)s1)c1ccccn1 (centres undefined) | -6.4 | 8.2 | -33.1 | 33.8* | 5.3
Cc1cccc(/C(N)=N/OC(=O)c2cccs2)c1 | · | ? | · | · | 111.9*
O=C(NCCC(=O)N1CCC2(CC1)NCCc1[nH]cnc12)c1ccc(Br)cc1 | -0.4 | -0.7 | 32.0* | 0.6 | -5.4
OC(CNCC1CCCCC1)COc1ccccc1 (centres undefined) | -20.1 | -1.0 | 46.5* | 0.4 | -22.1
Cc1ccc(OCCSc2ncccn2)c(C)c1 | 10.0 | -1.5 | 36.7* | -1.5 | -16.1
CCC(C)c1ccccc1N1CC(C(=O)N2CCN(S(=O)(=O)c3cccc([N+](=O)[O-])c3)CC2)CC1=O (centres undefined) | -8.1 | 3.7 | 35.8* | 0.7 | 8.0
COC(=O)c1[nH]c2cc(OC)ccc2c1NC(=O)CCN1CCN(c2ccccc2)CC1 | -22.1 | -0.4 | 63.2* | -0.6 | -10.6
CCN1C(=O)c2ccccc2S(=O)c2ccc(C(=O)NCc3ccccc3OC)cc21 (centres undefined) | -15.0 | · | · | 0.0 | ·
CC1Sc2ccc(S(=O)(=O)CCC(=O)Nc3ccc(C(C)C)cc3)cc2NC1=O (centres undefined) | 16.6 | 2.9 | 52.1* | 0.5 | 5.2
Clc1cccc(-c2nn3c(Cn4cnc5ccccc54)nnc3s2)c1 | 12.6 | -3.0 | 33.9* | 2.9 | -5.1
O=c1[nH]c2cc3c(cc2cc1C(c1nnnn1C1CCCC1)N1CCCc2ccccc21)OCCO3 (centres undefined) | 42.7* | -2.3 | 0.7 | 0.6 | 25.1
O=C(c1ccc(S(=O)(=O)Nc2ccccc2)cc1)N1CCC1 | 1.1 | -1.9 | 1.4 | -0.7 | -20.1
CC1CCc2nc(NC(=O)CN3CCN(c4ccccc4)CC3)sc2C1 (centres undefined) | 9.2 | -2.9 | -6.2 | 1.0 | -4.8
CCCn1cnc2c(=O)oc3ccccc3c21 | 4.6 | -5.3 | 38.9* | 0.4 | -8.9
CC(=O)Nc1ccc(NC(=O)CSc2nnc(NC(=O)Cc3ccc(F)cc3)s2)cc1 | -21.3 | -1.7 | 34.0* | 0.0 | -5.6

From PubChem BioAssay
